Bioassay records as filed in PubChem BioAssay.
V-ATPase pH: alters yeast V-ATPase proton transport. S. cerevisiae, pHLuorin cytosolic pH fluorescence. response, % at 10 µM. actives 0.37% (n = 350,000); in the data active means response mostly above about 7.3%, no sharp cut-off; inactive means mostly below about 5.4%; further: actives read high
tim10-1 inh: growth inhibitors of tim10-1 mutant yeast; AID 463190; actives 2.2% (n = 330,000); inhibition, % at 20 µM; S. cerevisiae tim10-1 ts strain growth, BacTiter-Glo, 24 h;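 active means inhibition of at least 40%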;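 further: mutant grown at 25 °C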
NALP1 yeast inh: NALP1 inhibition. inhibition, % at 10 µM. S. cerevisiae NALP1/ASC/caspase-1 growth, X-gal OD620, 72 h. actives 0.61% (n = 280,000); in the data active means inhibition mostly above about 24%, no sharp cut-off; inactive means mostly below about 32%
NALP3 yeast inh: NALP3 inhibition in yeast; Yeast reconstituted NLRP3/ASC/caspase-1, beta-gal luminescence, 24 h; inhibition, % at 10 µM; actives 0.39% (n = 330,000); AID 2825;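 active means inhibition of 50% or more; inactive means inhibition below 50%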
tim23-1 inh: inhibits growth of tim23-1 mutant yeast; actives 1.3% (n = 330,000); inhibition, % at 20 µM; S. cerevisiae tim23-1 growth, BacTiter-Glo luminescence, 24 h;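 active means growth inhibition of the mutant yeast at or above 50%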;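 further: temperature-sensitive mutant grown at 25 °C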
TIM10 inh: growth inhibitors of TIM10 yeast strain; S. cerevisiae TIM10 strain growth, BacTiter-Glo luminescence, 24 h; inhibition, % at 10 µM; actives 1.4% (n = 330,000); AID 463195;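 active means inhibition of 40% or more at the single tested concentration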;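 further: wild-type TIM10 isogenic control strain grown at permissive 25 °C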
tim23-1 confirm: confirmation of tim23-1 mutant yeast growth inhibitors; shares compounds with tim23-1 inh; S. cerevisiae tim23-1 growth, BacTiter-Glo luminescence, 24 h; inhibition, % at 20 µM; actives 83% (n = 4,400); AID 463218;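 active means inhibition above about 39% in either of two replicate wells at 20 µM, limit read from the data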;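 further: temperature-sensitive tim23-1 mutant grown at 25 °C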
Each line names hits and unclear results; the compound was inactive in the other large screens (follow-up assays come after a bar, where shown). Shown are actives, neighbours in structure and some others; about 4.2% of the full set was active somewhere.

O=C(NCCOc1nc(N2CCCCC2)nc(N2CCCCC2)n1)Nc1ccccc1	none
COc1ccccc1[C@H]1C(c2ccccc2)=NN(c2ccccc2)[C@@H]1CO	tim23-1 inh 50 (no result: NALP1 yeast inh, NALP3 yeast inh) | tim23-1 confirm 39
COCCNC(=O)/C(C#N)=C/c1ccc(OCc2ccc(F)cc2)cc1	tim23-1 inh 56 | tim23-1 confirm 48
Cc1ccc(S(=O)(=O)NNC(=O)C2Cc3c(ccc4ccccc34)O2)cc1 (stereo not drawn)	none
Cc1nn(C)c(C(=O)N/N=C/c2cccc(Oc3ccccc3)c2)c1Br	tim23-1 inh 51.6 | tim23-1 confirm 40.5
CCc1nccn1-c1cc(C(C)(C)C)nc2c(-c3ccc(Cl)cc3)cnn12	none
CN(C)CCOc1ccc(-c2c(-c3ccsc3)sc3ccccc23)cc1	tim23-1 inh 76 (no result: NALP1 yeast inh) | tim23-1 confirm 57
Cc1cc(C)nc(CCNC(=O)c2cc(COc3ccccc3)on2)n1	none
O=c1c2ccccc2oc2c1ccc1ccccc12	tim23-1 inh 55 (no result: NALP1 yeast inh, NALP3 yeast inh) | tim23-1 confirm inactive
CCOC(=O)c1nnn(-c2ccccc2)c1C	none
Oc1cc2ccccc2nc1-c1ccccc1Cl	none
Cc1ccc(N2C(=O)c3ccccc3C2=O)cc1	none (no result: NALP1 yeast inh)
Cc1ccccc1/C=C1\Oc2ccccc2C1=O	tim23-1 inh 54 (no result: NALP1 yeast inh) | tim23-1 confirm 57
O=C(c1cccnc1)C1Cc2ccccc2C1=O (stereo not drawn)	tim23-1 inh 54 | tim23-1 confirm 52
COCCNC(=O)/C(C#N)=C/c1ccc(OCc2ccccc2)cc1	tim23-1 inh 55 | tim23-1 confirm 53
Cn1c(CS(=O)Cc2c(Cl)cccc2Cl)nnc1SCc1c(Cl)cccc1Cl (stereo not drawn)	none
CNC(=S)Nc1ccc(N2CCCC2)c(S(=O)(=O)Nc2ccc(OC)cc2)c1	none (no result: NALP1 yeast inh)
O=CN(/C=C1\Sc2ccccc2C1=O)Cc1ccccc1	tim23-1 inh 68 | tim23-1 confirm 66
Cc1c(Cl)cccc1NCC(=O)Nc1ccc(Cl)cc1F	tim23-1 inh 54 | tim23-1 confirm 42
CCCCCC(=O)c1ccc(O)cc1O	tim23-1 inh 53.7 | tim23-1 confirm 47.2
CC(=O)Nc1ccc2c(c1)C(=O)c1cccc(C(=O)O)c1-2	none (no result: tim10-1 inh, NALP1 yeast inh, NALP3 yeast inh, tim23-1 inh, TIM10 inh)
COc1ccc(C(=O)Nc2nc(-c3cccs3)c(NC(C)=O)s2)cc1	none
O=C(O)Cn1nc(-c2ccccc2)ccc1=O	none
O=c1oc(-c2cccc(Cl)c2)nc2c1cnn2-c1ccccc1	none
Cc1ccc(NC(=S)N/N=C/c2c(Cl)cccc2Cl)c(C)c1	tim23-1 inh 51 (no result: NALP1 yeast inh) | tim23-1 confirm 40
NNC(=O)c1[nH]c2ccc(Br)cc2c1-c1ccccc1	tim23-1 inh 53 | tim23-1 confirm 50
COc1cccc(C(=O)c2c(-c3ccccc3)ncc3cc(OC)c(OC)cc23)c1	tim23-1 inh 54 (no result: NALP1 yeast inh, NALP3 yeast inh) | tim23-1 confirm inactive
Cc1nn(C)c(C(=O)N/N=C/c2ccc(-c3ccccc3)cc2)c1Cl	none
CC1CCN(C(=O)COc2ccc(S(=O)(=O)N3CCOCC3)cc2)CC1	none (no result: NALP1 yeast inh)
O=S(=O)(NCc1csc(-c2cccs2)n1)c1ccc(Cl)cc1	none
CCC(C)Sc1cc(C)c(C#N)c2nc3ccccc3n12 (stereo not drawn)	tim23-1 inh 54 | tim23-1 confirm inactive
COc1cccc(/C=N/Nc2nccnc2Cl)c1O	tim23-1 inh 67 | tim23-1 confirm 61
CCOC(=O)Cc1csc(NC(=O)c2cccc(OC)c2)n1	none
Cc1cccc(N=Nc2cnc(N)s2)c1	tim23-1 inh 52 | tim23-1 confirm 53
O=c1c2[nH]c3ccccc3c2ncn1C1CCCCC1	none
Fc1ccccc1-c1nc2nc3ccccc3nc2n1CC1CCCO1 (stereo not drawn)	none
O=C1NC(c2ccccc2Cl)=N/C1=C/c1ccco1	tim23-1 inh 53 | tim23-1 confirm inactive
O=C(c1ccc(Cl)c([N+](=O)[O-])c1)N1CCN(c2ccccn2)CC1	none
O=c1c(-c2ccccc2)c(-c2ccccc2)oc2cc(O)cc(O)c12	tim23-1 inh 54.6 | tim23-1 confirm inactive
COc1ccccc1[C@H]1C(c2cccc(C)c2)=NN(c2ccccc2)[C@@H]1CO	tim23-1 inh 51 (no result: NALP1 yeast inh, NALP3 yeast inh) | tim23-1 confirm 45
